From PubChem BioAssay (NCATS)
Results filed as inconclusive are left out. Values without a mark were called inactive. Calls follow the shape of the dose curve; as a rule, active = well fitted inhibition curve with a large enough effect; inconclusive = small, poorly fitted or top-dose-only effect; inactive = flat fitted curve, though single readings scatter.

target: Aldehyde dehydrogenase, mitochondrial (Homo sapiens) (UniProt P05091); experiment: qHTS for Inhibitors of the Aldehyde Dehydrogenase Family (ALDH2) Primary screen (AID 2061308); details: ALDH2 enzyme inhibition qHTS, 1536-well; series mostly up to 56 µM; activity change, negative = inhibition: at the top concentration;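 also: plate controls were vehicle for no effect and reference inhibitor for full effect; nearly all actives have a fitted effect of over 55% in size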

SMILES | activity change, negative = inhibition
O=[N+]([O-])c1ccccc1-c1nc(NCc2ccc(-c3cccnc3)cc2)c2ccccc2n1 | -4.1%
COc1cc(NC(=O)C(OC(=O)CNC(=O)c2ccccc2)c2ccccc2)c(OC)cc1Cl (configuration not stated) | -7.99%
Oc1c(CN2CCCCC2)cc(COCc2ccccc2)c2cccnc12 | 12%
Nc1ncnc2c1nc(N)n2[C@@H]1O[C@H](CO)[C@@H](O)[C@H]1O | -0.572%
O=C(NCCc1ccc2c(c1)OCO2)c1cc2sccc2n1Cc1ccccc1 | -22.5%
Cc1cc(/C=C2/C(=O)Nc3ccccc32)cc(C)c1O | 1.14%
Nc1cc(-c2nc(Nc3ccc(F)c(F)c3)c3ccccc3n2)ccn1 | 3.82%
O=S(=O)(NC1CCC(CNS(=O)(=O)c2c(F)cccc2F)CC1)c1ccc2c(c1)OCCO2 (configuration not stated) | 9.68%
Nc1ncc(S(=O)(=O)N2CCOCC2)s1 | 1.96%
Cc1cccc(-c2ccc3ncnc(NCc4cccs4)c3c2)c1 | 2.59%
Cc1cc2c(s1)c1cnn(Cc3ccc(C(C)(C)C)cc3)c(=O)c1n2C | -6.51%
CCC(=O)NC(c1cccs1)c1ccc2cccnc2c1O (configuration not stated) | 6.39%
Cc1ccc(S(=O)(=O)Nc2ccccc2Nc2nc(-c3ccccc3)cs2)cc1 | -6.16%
COC(=O)C(CC1(O)c2ccccc2N2C(=O)C(C)(C)N(O)C21)n1cnc2ccccc2c1=O (configuration not stated) | -11.3% [at 28 µM]
Cc1ccccc1-c1ccc(=O)n(CC(=O)NCCc2ccccc2)n1 | 6.84%
Cc1ccc(-c2nn(CC(=O)N(C)C(C)c3ccco3)c(=O)cc2C)cc1 (configuration not stated) | 4.36%
CCOc1ccc(CCNC(=O)c2cc3sccc3n2CCN2CCN(C)CC2)cc1OCC | 10.4%
